Laboratory results as given in PubChem BioAssay (NCATS).
Results filed as inconclusive are left out. A call without a number means that no potency is given here. A number with no mark means an inactive call. Activity calls are given as the source filed them. The call rests on the fitted dose curve; in most records, active means well fitted curve in the direction sought with a large enough effect; inconclusive means small, poorly fitted or top-dose-only effect, or another doubt; inactive means no such curve, though single readings can be large; an effect the other way counts as inactive or inconclusive.

Key:
[1] = biological target: Rap guanine nucleotide exchange factor 3 (Homo sapiens) (UniProt O95398); experiment: Confirmatory qHTS for antagonist of cAMP-regulated guanine nucleotide exchange factor 3 (EPAC1) (AID 1645880); conditions: EPAC1 Rap1B-BODIPY-GDP exchange, fluorescence; activity, negative = inhibition: at 115 µM (top of the series); further: nearly all actives have a fitted effect of over 55% in size; further: potency means the concentration at half of the fitted maximal effect
In short: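 Released BODIPY-GDP fluoresces less than Rap1-bound BODIPY-GDP; the signal is followed at 480/540 nm at 5-min intervals over 30 min, after 5 min at room temperature. Reactions contain 100 nM EPAC1, 250 nM RAP1B-BODIPY-GDP and 50 uM GDP; results are normalized to ATA and DMSO.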

[2] = biological target: Rap guanine nucleotide exchange factor 3 (Homo sapiens) (UniProt O95398); experiment: Confirmatory qHTS for agonist of cAMP-regulated guanine nucleotide exchange factor 3 (EPAC1) (AID 1645881);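 further: EPAC1 catalysed release of BODIPY-GDP from Rap1B seen as fluorescence loss; nearly all actives have a fitted effect of over 75% in size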
[3] = biological target: Rap guanine nucleotide exchange factor 3 (Homo sapiens) (UniProt O95398); experiment: Counterscreen qHTS for agonist of cAMP-regulated guanine nucleotide exchange factor 3 (EPAC1) (AID 1645889); further: nearly all actives have a fitted effect of over 40% in size
In short: (§1)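 Measured: fluorescence of BODIPY-GDP bound to Rap1B, which falls as exchange proceeds. Conditions include 50 uM competing GDP, 5 and 30 min reads, and a later cAMP challenge for antagonist detection.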

[4] = biological target: Rap guanine nucleotide exchange factor 4 (Homo sapiens) (UniProt Q8WZA2); experiment: Confirmatory qHTS for agonist of cAMP-regulated guanine nucleotide exchange factor 4 (EPAC2) (AID 1645884);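 further: nucleotide exchange releases bodipy-GDP from Rap1 and this lowers its fluorescence; nearly all actives have a fitted effect of over 65% in size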; further: potency means the concentration at half of the fitted maximal effect
[5] = biological target: Rap guanine nucleotide exchange factor 4 (Homo sapiens) (UniProt Q8WZA2); experiment: Confirmatory qHTS for antagonist of cAMP-regulated guanine nucleotide exchange factor 4 (EPAC2) (AID 1645885); further: nearly all actives have a fitted effect of over 25% in size
[6] = biological target: Rap guanine nucleotide exchange factor 3 (Homo sapiens) (UniProt O95398); experiment: Counterscreen qHTS for antagonist of cAMP-regulated guanine nucleotide exchange factor 3 (EPAC1) (AID 1645888)
In short: as §1

Rap guanine nucleotide exchange factor 3 (Homo sapiens), sequence (O95398 whole entry, looked up): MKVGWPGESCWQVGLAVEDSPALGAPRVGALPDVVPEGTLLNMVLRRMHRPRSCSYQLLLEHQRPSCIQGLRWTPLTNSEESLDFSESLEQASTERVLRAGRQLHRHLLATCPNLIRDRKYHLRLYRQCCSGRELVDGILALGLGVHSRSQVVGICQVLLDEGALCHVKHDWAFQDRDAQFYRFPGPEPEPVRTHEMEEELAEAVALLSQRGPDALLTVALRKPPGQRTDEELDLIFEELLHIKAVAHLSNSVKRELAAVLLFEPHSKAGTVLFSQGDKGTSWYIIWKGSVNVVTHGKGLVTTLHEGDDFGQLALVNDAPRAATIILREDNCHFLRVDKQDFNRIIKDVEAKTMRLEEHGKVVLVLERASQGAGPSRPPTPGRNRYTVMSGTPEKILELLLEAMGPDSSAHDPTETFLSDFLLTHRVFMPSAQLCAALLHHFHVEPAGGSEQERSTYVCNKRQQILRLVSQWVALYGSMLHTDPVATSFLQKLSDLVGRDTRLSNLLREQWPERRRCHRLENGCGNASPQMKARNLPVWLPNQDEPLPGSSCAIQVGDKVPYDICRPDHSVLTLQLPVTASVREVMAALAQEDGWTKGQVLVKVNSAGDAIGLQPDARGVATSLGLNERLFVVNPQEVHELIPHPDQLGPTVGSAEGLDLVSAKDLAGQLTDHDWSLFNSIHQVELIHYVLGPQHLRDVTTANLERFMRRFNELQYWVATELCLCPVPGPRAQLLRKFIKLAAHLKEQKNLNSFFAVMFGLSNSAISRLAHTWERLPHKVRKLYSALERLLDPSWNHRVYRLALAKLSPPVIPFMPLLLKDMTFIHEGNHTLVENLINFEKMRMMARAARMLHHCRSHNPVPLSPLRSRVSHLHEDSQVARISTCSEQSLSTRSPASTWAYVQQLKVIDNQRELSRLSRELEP
Rap guanine nucleotide exchange factor 4 (Homo sapiens), sequence (Q8WZA2 whole entry, looked up): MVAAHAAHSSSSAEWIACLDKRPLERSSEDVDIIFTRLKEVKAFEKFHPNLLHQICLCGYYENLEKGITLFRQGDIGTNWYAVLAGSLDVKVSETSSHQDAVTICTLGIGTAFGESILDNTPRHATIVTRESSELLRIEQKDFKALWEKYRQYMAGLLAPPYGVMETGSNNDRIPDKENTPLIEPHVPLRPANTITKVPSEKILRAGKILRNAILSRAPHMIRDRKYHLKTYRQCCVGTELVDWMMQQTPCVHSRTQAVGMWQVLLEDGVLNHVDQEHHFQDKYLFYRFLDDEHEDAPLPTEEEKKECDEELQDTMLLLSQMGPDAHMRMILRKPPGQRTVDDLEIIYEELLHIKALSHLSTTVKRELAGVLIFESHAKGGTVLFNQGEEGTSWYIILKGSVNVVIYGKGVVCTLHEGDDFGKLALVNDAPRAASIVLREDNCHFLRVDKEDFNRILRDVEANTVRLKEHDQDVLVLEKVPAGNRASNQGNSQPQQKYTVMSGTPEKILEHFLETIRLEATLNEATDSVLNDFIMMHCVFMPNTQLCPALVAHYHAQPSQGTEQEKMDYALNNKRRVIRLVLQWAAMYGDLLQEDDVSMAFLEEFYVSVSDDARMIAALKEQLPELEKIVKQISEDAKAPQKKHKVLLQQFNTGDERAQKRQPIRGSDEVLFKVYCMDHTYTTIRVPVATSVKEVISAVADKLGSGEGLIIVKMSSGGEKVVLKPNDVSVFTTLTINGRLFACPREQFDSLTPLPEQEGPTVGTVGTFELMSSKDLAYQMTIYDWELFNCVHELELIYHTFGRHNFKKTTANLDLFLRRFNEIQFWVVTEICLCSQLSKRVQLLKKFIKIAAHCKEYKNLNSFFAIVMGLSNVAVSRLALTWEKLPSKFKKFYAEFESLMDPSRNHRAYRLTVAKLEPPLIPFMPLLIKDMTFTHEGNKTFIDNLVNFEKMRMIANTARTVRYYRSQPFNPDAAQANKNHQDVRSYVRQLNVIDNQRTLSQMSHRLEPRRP

## COc1cc(C)c(S(=O)(=O)N2CCCC2)cc1C(C)C
[1]
  Potency: inactive
[2]
  Potency: inactive
[3]
  activation: 14.6% [at 30.8 µM]

## COc1ccc(OC)c(/C=C/c2nc3ccccc3nc2C)c1
[1]
  Potency: inactive
[4]
  Potency: 79.3 µM (active)
[5]
  Potency: inactive

## Cc1ccc(NC(=O)c2sc3nc(-c4cc5ccccc5oc4=O)[nH]c(=O)c3c2C)c(C)c1
[1]
  Potency: inactive
[4]
  Potency: inactive
[5]
  Potency: inactive
[6]
  Potency: inactive

## Cc1ccc(S(=O)(=O)N2[C@@H](c3ccc(C(C)(C)C)cc3)C(C(=O)O)=CC[C@H]2c2cccc(Cl)c2)cc1
[1]
  Potency: 47.8 µM (active)
[2]
  Potency: inactive
[3]
  Potency: inactive
